Test systems include SK-MEL-2 melanoma; EKVX NSCLC; SN12C renal; UO-31 renal; TK-10 renal; ACHN renal; CAKI-1 renal; A498 renal; SR leukemia; RPMI-8226 leukemia; OVCAR-8 ovarian; OVCAR-5 ovarian; OVCAR-4 ovarian; SK-OV-3 ovarian; IGROV1 ovarian; OVCAR-3 ovarian; HS 578T breast; NCI/ADR-RES ovarian; MOLT-4 leukemia.
What all share (assay): NCI-60 one-dose screen, 48 h (100 = growth as untreated, 0 = no growth, -100 = all killed)
Holding throughout (conditions): 10 µM unless noted

The panel holds about 83,000 compounds, 20% with a hit somewhere; the sample as a whole holds those more often.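 Testing used 96-well plates and a 48-hour single-concentration exposure. Example: -40 means 40% of the starting cells died.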 A number with no mark means an inactive call. Active and inactive are the calls of the source. Rule for the calls: active = growth percent below 10; inactive = the rest.

In the case of `Clc1cccc(Cl)c1/C=C/c1cc(/C=C/c2c(Cl)cccc2Cl)[nH]n1`, the growth was 32.4% with SK-MEL-2 melanoma; 42% in the assay with EKVX NSCLC; 40.4% with SN12C renal; 51% in the assay on UO-31 renal; 52.2% with TK-10 renal; 48.9% in the assay on ACHN renal. Moreover, the growth with CAKI-1 renal was 30.1%; with A498 renal it was 19%; with SR leukemia, 24.7%; in the assay with RPMI-8226 leukemia, 21.8%; in the assay on OVCAR-8 ovarian it was 31.1%; with OVCAR-5 ovarian, 33.4%. Moreover, the growth in the assay on OVCAR-4 ovarian was 54.6%; with SK-OV-3 ovarian, 44.4%; in the assay on IGROV1 ovarian, 48%; in the assay on OVCAR-3 ovarian it was -16.5% (active); in the assay with HS 578T breast, 45.5%; in the assay with NCI/ADR-RES ovarian, 4.02% (active).
As to `CNS(=O)(=O)c1n[nH]nc1-c1cc(C(C)(C)C)c(O)c(C(C)(C)C)c1`, the growth with SK-MEL-2 melanoma was 104%; with EKVX NSCLC it was 89.8%; with SN12C renal it was 103%; in the assay with UO-31 renal, 84.2%; with TK-10 renal, 111%; in the assay with ACHN renal it was 98.7%. For the same compound, the growth with CAKI-1 renal is 95.1%; in the assay with A498 renal, 100%; in the assay on SR leukemia it was 98.6%; with RPMI-8226 leukemia, 96.2%; in the assay with OVCAR-8 ovarian, 100%; in the assay with OVCAR-5 ovarian, 111%. In addition, the growth is 100% with OVCAR-4 ovarian; 92.9% in the assay with SK-OV-3 ovarian; 103% in the assay with IGROV1 ovarian; 112% with OVCAR-3 ovarian; 102% with HS 578T breast; 105% with NCI/ADR-RES ovarian.
For `Cc1c2c(c(C)c3c1oc1cc(O)ccc13)C(=O)N(CCN1CCCCC1)C2=O`, the growth with SK-MEL-2 melanoma is 105%; in the assay on EKVX NSCLC, 101%; in the assay on SN12C renal, 85.9%; in the assay on UO-31 renal, 74.9%; with TK-10 renal, 96.7%; with ACHN renal, 84.3%. The growth was 76.3% in the assay on CAKI-1 renal; 106% with A498 renal; 80.4% with MOLT-4 leukemia; 74.6% with RPMI-8226 leukemia; 64.2% in the assay with OVCAR-8 ovarian; 114% with OVCAR-5 ovarian. Besides, the growth with OVCAR-4 ovarian was 94.1%; in the assay on SK-OV-3 ovarian, 105%; with IGROV1 ovarian it was 82.8%; in the assay with OVCAR-3 ovarian it was 99.1%; in the assay on HS 578T breast, 89.8%; in the assay on NCI/ADR-RES ovarian, 81.7%.
For the compound `NS(=O)(=O)c1cnccc1Sc1ccncc1S(N)(=O)=O`, the growth in the assay with SK-MEL-2 melanoma is 119%; in the assay on EKVX NSCLC, 96.9%; in the assay on SN12C renal, 100%; in the assay on UO-31 renal, 80%; in the assay with TK-10 renal it was 99.6%; with ACHN renal, 106%. Besides, the growth with CAKI-1 renal was 98.2%; with A498 renal, 104%; in the assay on SR leukemia it was 92.2%; in the assay on RPMI-8226 leukemia, 86.2%; in the assay with OVCAR-8 ovarian, 96%; with OVCAR-5 ovarian, 101%. The growth in the assay with OVCAR-4 ovarian is 118%; in the assay on SK-OV-3 ovarian it was 95.6%; in the assay on IGROV1 ovarian it was 6.71% (active); in the assay on OVCAR-3 ovarian it was 103%; with HS 578T breast, 94.5%; in the assay on NCI/ADR-RES ovarian, 98.9%.
`O=C(O)CN1C(=O)CCC1=O`: the growth in the assay with SK-MEL-2 melanoma is 118%; in the assay on EKVX NSCLC it was 95.4%; in the assay with SN12C renal, 102%; with UO-31 renal, 102%; in the assay on TK-10 renal it was 107%; with ACHN renal, 96%. Moreover, the growth was 102% with CAKI-1 renal; 97.4% in the assay on A498 renal; 114% in the assay with MOLT-4 leukemia; 112% in the assay on SR leukemia; 99.4% with OVCAR-8 ovarian; 101% in the assay on OVCAR-5 ovarian. For the same compound, the growth is 104% in the assay on SK-OV-3 ovarian; 118% in the assay on IGROV1 ovarian; 115% with OVCAR-3 ovarian; 115% with HS 578T breast; 112% in the assay with NCI/ADR-RES ovarian.
On to `O=C(O)c1ccc2c(c1)CCC2`, for which the growth is 95.8% in the assay with SK-MEL-2 melanoma; 117% in the assay on EKVX NSCLC; 103% in the assay on SN12C renal; 94.4% with UO-31 renal; 107% in the assay with TK-10 renal; 104% with ACHN renal. Besides, the growth in the assay with CAKI-1 renal was 101%; in the assay on A498 renal, 139%; in the assay on MOLT-4 leukemia it was 91.1%; in the assay with RPMI-8226 leukemia, 99.8%; with OVCAR-8 ovarian, 107%; with OVCAR-5 ovarian it was 105%. In addition, the growth with OVCAR-4 ovarian is 107%; in the assay with SK-OV-3 ovarian, 107%; with IGROV1 ovarian it was 103%; with OVCAR-3 ovarian it was 119%; in the assay on HS 578T breast, 134%; in the assay on NCI/ADR-RES ovarian, 111%.
Consider `Cn1cc(-c2csc(-c3cccc(F)c3)n2)c2cccnc21`, for which the growth was -51.7% [100 µM] (active) with SK-MEL-2 melanoma; 21.3% [100 µM] with EKVX NSCLC; -65% [100 µM] (active) in the assay on SN12C renal; -27.7% [100 µM] (active) in the assay on UO-31 renal; -52.7% [100 µM] (active) in the assay on TK-10 renal; -31.8% [100 µM] (active) in the assay on ACHN renal. Moreover, the growth in the assay on CAKI-1 renal was -57.2% [100 µM] (active); in the assay on A498 renal, -84.2% [100 µM] (active); in the assay on MOLT-4 leukemia, 4.1% [100 µM] (active); with SR leukemia, 0.511% [100 µM] (active); in the assay with OVCAR-8 ovarian, 1.57% [100 µM] (active); in the assay on OVCAR-5 ovarian, -52.4% [100 µM] (active). The growth in the assay with OVCAR-4 ovarian is -44.8% [100 µM] (active); in the assay on SK-OV-3 ovarian, -20.8% [100 µM] (active); in the assay on IGROV1 ovarian, -22.6% [100 µM] (active); in the assay on OVCAR-3 ovarian, -44.7% [100 µM] (active); in the assay with HS 578T breast, 15.9% [100 µM]; with NCI/ADR-RES ovarian it was -34.4% [100 µM] (active).
As to `CCOC(CN=Cc1cc(C)c2[nH]c3ccccc3c2c1C)OCC`, the growth was 91.4% in the assay on SK-MEL-2 melanoma; 105% in the assay with EKVX NSCLC; 99.1% in the assay on SN12C renal; 94.3% with UO-31 renal; 83.3% with TK-10 renal; 106% in the assay on ACHN renal. In addition, the growth was 105% with CAKI-1 renal; 37.5% with A498 renal; 81.2% in the assay on MOLT-4 leukemia; 88.7% in the assay on RPMI-8226 leukemia; 94.7% in the assay on OVCAR-8 ovarian; 83.4% with OVCAR-5 ovarian. The growth in the assay with OVCAR-4 ovarian is 97.8%; with SK-OV-3 ovarian, 111%; with IGROV1 ovarian it was 102%; in the assay with OVCAR-3 ovarian, 104%; with HS 578T breast it was 123%; in the assay on NCI/ADR-RES ovarian, 101%.
